PubChem BioAssay AID1159580 (chemical genetic matrix, 2015)
Where “and” joins values, the source holds several entries; their conditions need not be identical. Equal entries are not always repeated. In all, about 5,500 compounds went through this assay and about 2,000 (36%) were called active. Another 18% or so got no clear call; they are omitted. No stated cut-off is given here; in the data, active means normalized growth mostly below about 0.91 (no sharp cut-off); inconclusive means no clear call, values can overlap the other calls; inactive means mostly above about 0.92. The list shows a part of the results.

Test: chemical genetic growth profiling, strain panel (AID 1159580);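 further: tested at 20 µM; growth read once vehicle control cultures reached saturation at 30 °C; 1 = growth at the plate median or of vehicle wells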
Conditions: growth OD

Measured: normalized growth

NNCc1cccc(O)c1
inactive: S. cerevisiae deletion strains, locus YAL013W, strain DEP1, stronger effect = lower value 0.994 | S. cerevisiae deletion strains, locus YAL040C, strain CLN3, stronger effect = lower value 1.08 | S. cerevisiae deletion strains, locus YBR021W, strain FUR4, stronger effect = lower value 1.07 | S. cerevisiae deletion strains, locus YBR229C, strain ROT2, stronger effect = lower value 1 | S. cerevisiae deletion strains, locus YCL029C, strain bik1, stronger effect = lower value 0.988 | S. cerevisiae deletion strains, locus YCL061C, strain MRC1 (second series), stronger effect = lower value 0.984 | S. cerevisiae deletion strains, locus YDL035C, strain GPR1, stronger effect = lower value 0.969 | S. cerevisiae deletion strains, locus YDL074C, strain BRE1, stronger effect = lower value 0.98 | S. cerevisiae deletion strains, locus YDL101C, strain DUN1, stronger effect = lower value 0.994 | S. cerevisiae deletion strains, locus YDL134C, strain PPH21, stronger effect = lower value 0.994 | S. cerevisiae deletion strains, locus YDL192W, strain arf1, stronger effect = lower value 1 | S. cerevisiae deletion strains, locus YDR101C, strain arx1, stronger effect = lower value 0.989 | S. cerevisiae deletion strains, locus YDR150W, strain NUM1, stronger effect = lower value 0.987 and 0.976 | S. cerevisiae deletion strains, locus YDR162C, strain NBP2, stronger effect = lower value 0.987 | S. cerevisiae deletion strains, locus YDR318W, strain mcm21, stronger effect = lower value 1 | S. cerevisiae deletion strains, locus YDR363W, strain ESC2, stronger effect = lower value 1.01 | S. cerevisiae deletion strains, locus YDR388W, stronger effect = lower value 1.01 | S. cerevisiae deletion strains, locus YDR502C, strain sam2, stronger effect = lower value 0.996 | S. cerevisiae deletion strains, locus YEL061C, strain CIN8, stronger effect = lower value 1 | S. cerevisiae deletion strains, locus YER002W, strain NOP16, stronger effect = lower value 0.995 | S. cerevisiae deletion strains, locus YER110C, stronger effect = lower value 0.968 | S. cerevisiae deletion strains, locus YER155C, strain BEM2, stronger effect = lower value 1 | S. cerevisiae deletion strains, locus YER167W, strain BCK2, stronger effect = lower value 0.99 | S. cerevisiae deletion strains, locus YGL078C, strain dbp3, stronger effect = lower value 0.99 | S. cerevisiae deletion strains, locus YGL086W, strain mad1, stronger effect = lower value 0.984 | S. cerevisiae deletion strains, locus YGL248W, strain PDE1, stronger effect = lower value 0.996 | S. cerevisiae deletion strains, locus YGR078C, strain PAC10, stronger effect = lower value 1 | S. cerevisiae deletion strains, locus YGR135W, strain pre9, stronger effect = lower value 1.02 | S. cerevisiae deletion strains, locus YGR229C, strain SMI1, stronger effect = lower value 1.01 | S. cerevisiae deletion strains, locus YGR252W, strain gcn5, stronger effect = lower value 0.992 | S. cerevisiae deletion strains, locus YHR030C, strain SLT2, stronger effect = lower value 0.994 | S. cerevisiae deletion strains, locus YHR079C, strain IRE1 (second series), stronger effect = lower value 0.987 | S. cerevisiae deletion strains, locus YHR094C, strain hxt1, stronger effect = lower value 0.99 | S. cerevisiae deletion strains, locus YHR129C, strain ARP1, stronger effect = lower value 0.993 | S. cerevisiae deletion strains, locus YHR200W, strain rpn10, stronger effect = lower value 0.986 | S. cerevisiae deletion strains, locus YIL066C, strain RNR3, stronger effect = lower value 0.99 | S. cerevisiae deletion strains, locus YIL073C, strain SPO22, stronger effect = lower value 0.92 | S. cerevisiae deletion strains, locus YIL125W, strain kgd1, stronger effect = lower value 0.971 | S. cerevisiae deletion strains, locus YIR030C, strain dcg1, stronger effect = lower value 0.989 | S. cerevisiae deletion strains, locus YJL095W, strain BCK1, stronger effect = lower value 1.01 | S. cerevisiae deletion strains, locus YJL134W, strain LCB3, stronger effect = lower value 0.987 | S. cerevisiae deletion strains, locus YJL168C, strain set2, stronger effect = lower value 0.981 | S. cerevisiae deletion strains, locus YJL187C, strain SWE1 (second series), stronger effect = lower value 0.991 | S. cerevisiae deletion strains, locus YJR043C, strain POL32, stronger effect = lower value 0.974 | S. cerevisiae deletion strains, locus YJR075W, strain HOC1, stronger effect = lower value 0.99 | S. cerevisiae deletion strains, locus YKL009W, strain mrt4, stronger effect = lower value 0.966 | S. cerevisiae deletion strains, locus YKL068W, stronger effect = lower value 0.98 | S. cerevisiae deletion strains, locus YKL085W, strain MDH1 (second series), stronger effect = lower value 0.991 | S. cerevisiae deletion strains, locus YKL085W, strain MDH1, stronger effect = lower value 0.991 | S. cerevisiae deletion strains, locus YKL190W, strain CNB1, stronger effect = lower value 1 | S. cerevisiae deletion strains, locus YKR001C, strain vps1, stronger effect = lower value 1 | S. cerevisiae deletion strains, locus YLR039C, strain RIC1, stronger effect = lower value 0.928 | S. cerevisiae deletion strains, locus YLR058C, strain SHM2, stronger effect = lower value 0.994 | S. cerevisiae deletion strains, locus YLR102C, strain apc9, stronger effect = lower value 0.982 | S. cerevisiae deletion strains, locus YLR262C, strain YPT6, stronger effect = lower value 0.892 | S. cerevisiae deletion strains, locus YLR268W, strain sec22, stronger effect = lower value 1.01 | S. cerevisiae deletion strains, locus YLR330W, strain CHS5, stronger effect = lower value 0.987 | S. cerevisiae deletion strains, locus YLR342W, strain FKS1 (second series), stronger effect = lower value 0.965 | S. cerevisiae deletion strains, locus YLR371W, strain rom2, stronger effect = lower value 0.967 | S. cerevisiae deletion strains, locus YLR418C, strain cdc73, stronger effect = lower value 1.03 | S. cerevisiae deletion strains, locus YML016C, strain PPZ1, stronger effect = lower value 0.993 | S. cerevisiae deletion strains, locus YML032C, strain rad52, stronger effect = lower value 0.974 | S. cerevisiae deletion strains, locus YML124C, strain tub3, stronger effect = lower value 0.999 | S. cerevisiae deletion strains, locus YMR078C, strain ctf18, stronger effect = lower value 1 | S. cerevisiae deletion strains, locus YMR223W, strain ubp8, stronger effect = lower value 0.988 | S. cerevisiae deletion strains, locus YMR263W, strain SAP30, stronger effect = lower value 1 | S. cerevisiae deletion strains, locus YMR307W, strain GAS1, stronger effect = lower value 1.01 | S. cerevisiae deletion strains, locus YNL067W, strain RPL9B, stronger effect = lower value 0.994 | S. cerevisiae deletion strains, locus YNL128W, strain TEP1, stronger effect = lower value 1.01 and 0.986 | S. cerevisiae deletion strains, locus YNL153C, strain GIM3, stronger effect = lower value 1.02 and 1.01 | S. cerevisiae deletion strains, locus YNL175C, strain NOP13, stronger effect = lower value 0.994 | S. cerevisiae deletion strains, locus YNL197C, strain WHI3, stronger effect = lower value 1.01 | S. cerevisiae deletion strains, locus YNL224C, strain SQS1, stronger effect = lower value 0.987 | S. cerevisiae deletion strains, locus YNL233W, strain BNI4, stronger effect = lower value 1.01 | S. cerevisiae deletion strains, locus YNL250W, strain rad50, stronger effect = lower value 0.969 | S. cerevisiae deletion strains, locus YNL271C, strain bni1, stronger effect = lower value 0.98 | S. cerevisiae deletion strains, locus YNL298W, strain CLA4, stronger effect = lower value 1 | S. cerevisiae deletion strains, locus YNL307C, strain MCK1, stronger effect = lower value 0.997 | S. cerevisiae deletion strains, locus YNL322C, strain KRE1, stronger effect = lower value 0.991 and 0.996 | S. cerevisiae deletion strains, locus YNR052C, strain pop2, stronger effect = lower value 0.981 | S. cerevisiae deletion strains, locus YOL006C, strain TOP1, stronger effect = lower value 0.996 | S. cerevisiae deletion strains, locus YOL012C, strain htz1 0.847 | S. cerevisiae deletion strains, locus YOL147C, strain pex11, stronger effect = lower value 1 | S. cerevisiae deletion strains, locus YOR061W, strain CKA2, stronger effect = lower value 0.993 | S. cerevisiae deletion strains, locus YOR069W, strain VPS5, stronger effect = lower value 1 | S. cerevisiae deletion strains, locus YOR083W, strain WHI5 (second series), stronger effect = lower value 0.953 | S. cerevisiae deletion strains, locus YOR136W, strain idh2, stronger effect = lower value 0.994 | S. cerevisiae deletion strains, locus YOR144C, strain elg1, stronger effect = lower value 0.994 | S. cerevisiae deletion strains, locus YOR184W, strain ser1, stronger effect = lower value 0.974 | S. cerevisiae deletion strains, locus YOR316C, strain cot1, stronger effect = lower value 0.994 | S. cerevisiae deletion strains, locus YPL055C, strain LGE1, stronger effect = lower value 1 | S. cerevisiae deletion strains, locus YPL241C, strain CIN2, stronger effect = lower value 0.967 | S. cerevisiae deletion strains, locus YPR119W, strain clb2, stronger effect = lower value 0.998 | S. cerevisiae deletion strains, locus YPR141C, strain kar3, stronger effect = lower value 0.998 | S. cerevisiae deletion strains, locus YPR163C, strain tif3, stronger effect = lower value 1 | S. cerevisiae deletion strains, locus YPR167C, strain met16, stronger effect = lower value 0.999 | S. cerevisiae deletion strains, strain wtn01, stronger effect = lower value 0.994 | S. cerevisiae strains, strain wild type, stronger effect = lower value 0.994
